Reference: PubChem BioAssay (NCATS)
Results filed as inconclusive are left out. Unmarked numbers belong to inactive results. Calls come from the whole dose curve; as a rule, active = well fitted cell-killing curve with a large enough effect; inconclusive = small, poorly fitted or top-dose-only effect; inactive = no such curve, though single readings can be large or run the other way.

assay: qHTS of pediatric cancer cell lines to identify multiple opportunities for drug repurposing: Primary screen for Saos-2 cells (AID 1347097); conditions: Saos-2 viability, CellTiter-Glo ATP luminescence, 48 h; series mostly up to 46 µM; activity change, negative = cytotoxic: at the top concentration; note: nearly all actives have a fitted effect of over 40% in size
From the text: Drug repurposing or repositioning has been offered as a strategy for drug development in oncology programs. This approach has special potential for childhood cancers and other rare or orphan diseases, where the expected return on new drug development has been a disincentive to pharmaceuticals. […] In this project we exploit the poly-pharmacology of drugs to discover new indications via phenotypic screening of a panel of 19 well-characterized cell lines derived from solid tumors seen in children and adolescents. The goal is to identify approved drugs with previously unrecognized anticancer properties that has the potential to reveal new mechanisms and biological processes involved in carcinogenesis or drug resistance. We employed a titration-based paradigm (quantitative high-throughput screening or qHTS), where all compounds were tested at multiple concentrations for their effect on cell viability. Concentration-response curves (CRCs) were derived directly from the primary screen, and both potency and efficacy values were used to identify compounds with robust bioactivity profiles. We screened the NIH Chemical Genomics Center (NCGC) Pharmaceutical Collection (NPC) and Mechanism Interrogation Plate (MIPE) small molecule collections of approved and investigational compounds against these cell lines; and measured metabolically active cells after 48 hours of compound treatment as a proxy for cell viability. […] Assay Submitter: Nathalia J. Martinez, National Center for Advancing Translational Sciences, National Institutes of Health, Rockville, MD, USA; email: natalia.martinez@nih.gov Shen, M et al. Quantitative high-throughput phenotypic screening of pediatric cancer cell lines identifies multiple opportunities for drug repurposing. Oncotarget 2017 Dec 19;9(4):4758-4772. PMID 29435139.
The cells were obtained from University of North Carolina (UNC), Pediatric Preclinical Testing Program (PPT), and Coriell Institute (CI). qHTS cell viability assay: Cells were assayed in growth media at a density of 500-1,000 cells/well. Five microliters of cells were dispensed into 1,536-well, white, solid-bottom, TC-treated plates (Greiner Bio One) using a multidrop dispenser and incubated at 37 degrees C, 5% CO2, under a humidified atmosphere for 5 hours. Twenty-three nanoliters of compounds and controls (neutral control DMSO or positive control bortezomib at final concentration of 2.3 µM) were subsequently transferred by Kalypsys pintool. For primary screens, the MIPE collection was tested at 11-point dilutions (final concentrations range from 0.78 nM to 46 µM) and the NPC collection at 8-point dilutions (final concentrations range from 0.59 nM to 46 µM). Compounds tested in follow-up screens were assayed at 11-point dilutions. Cells were incubated for 48 hours, followed by addition of 3 µL of CellTiter-Glo (Promega). After a 15 min incubation at room temperature, samples were analyzed for luminescence intensity using a ViewLux High-throughput CCD imager equipped with clear filters.
% is set by controls: 0 for no effect and ±100 for the full control effect.

Going from COc1cc(C(=S)N2CCOCC2)ccc1O to COc1ccc(C(=O)c2ccccc2)c(O)c1, the “activity change, negative = cytotoxic” value falls from -12.7% to -18.3%.

First: CC(=O)OCC1=C(C(=O)O)N2C(=O)[C@@H](NC(=O)CSc3ccncc3)[C@H]2SC1
Second: CCOC(=O)[C@H](CCc1ccccc1)N[C@@H](C)C(=O)N1[C@H](C(=O)O)C[C@@H]2CCC[C@@H]21
The “activity change, negative = cytotoxic” value of the first is lower: 15.7% for the first, 26.8% for the second.

First: CCCCNC(=O)NS(=O)(=O)c1ccc(N)cc1
Second: Cc1cc(NS(=O)(=O)c2ccc(N)cc2)nc(C)n1
The “activity change, negative = cytotoxic” value of the first is higher: 12.1% for the first, -10.5% for the second.

Going from Cc1ncc(CO)c(C=O)c1O to Cc1ccccc1OCC(O)CO (stereo not given), the “activity change, negative = cytotoxic” value rises from -18.5% to 12.3%.

First: O=C(O)CCNC(=O)c1ccccc1
Second: CC(=O)Nc1ccc(CC(=O)O)cc1
The “activity change, negative = cytotoxic” value of the first is lower: -0.738% for the first, 10.8% for the second.

First: Cn1c(=O)c2[nH]c(Br)nc2n(C)c1=O
Second: CC(O)Cn1cnc2c1c(=O)n(C)c(=O)n2C (stereo not given)
The “activity change, negative = cytotoxic” value of the first is higher: 16.7% for the first, -14.6% for the second.

Compared with O=C(Nc1ccc([N+](=O)[O-])cc1)Nc1ccc([N+](=O)[O-])cc1, COc1cc(NS(=O)(=O)c2ccc(N)cc2)ncn1 is lower in “activity change, negative = cytotoxic” value: -18.5% for the first, -21.9% for the second.

First: CCCCCCCCOc1ccc(C(=O)c2ccccc2)c(O)c1
Second: Oc1ccccc1C=NCc1ccccc1
The “activity change, negative = cytotoxic” value of the first is higher: 12.5% for the first, 3.91% for the second.

First: C[C@@H](O)[C@H]1C(=O)N2C(C(=O)O)=C(S[C@@H]3CN[C@H](CNS(N)(=O)=O)C3)[C@H](C)[C@H]12
Second: CC1CCc2c(N3CCC(O)CC3)c(F)cc3c(=O)c(C(=O)O)cn1c23 (stereo not given)
The “activity change, negative = cytotoxic” value of the first is lower: 16.9% for the first, 45.6% for the second.

Going from COc1cc(C)nc(-n2nc(C)cc2OC)n1 to Cl/C(=C\n1cncn1)c1ccc(Cl)cc1Cl, the “activity change, negative = cytotoxic” value falls from 5.22% to -23.1%.

Compared with O=C(O)P(=O)(O)O, CC(=O)N[C@@H](CCC(=O)O)C(=O)O is lower in “activity change, negative = cytotoxic” value: 27.6% for the first, 15.4% for the second.

Going from COc1ccc(-c2cc(C(F)F)nn2-c2ccc(S(N)(=O)=O)cc2)cc1F to CCOc1ccccc1OCCN[C@H](C)Cc1ccc(OC)c(S(N)(=O)=O)c1, the “activity change, negative = cytotoxic” value rises from -11.9% to -3.86%.

Compared with FC1(F)C(F)(F)C(F)(F)C2(F)C(F)(F)C(F)(F)C(F)(F)C(F)(F)C2(F)C1(F)F (stereo not given), CC(=O)O[C@]1(C(C)=O)CC[C@H]2[C@@H]3C=C(Cl)C4=CC(=O)CC[C@]4(C)[C@H]3CC[C@@]21C is lower in “activity change, negative = cytotoxic” value: 28.6% for the first, -25.4% for the second.

First: NS(=O)(=O)Cc1noc2ccccc12
Second: NCCNc1cccc2ccccc12
The “activity change, negative = cytotoxic” value of the first is higher: 5.47% for the first, -26.7% for the second.

First: CCOC(=O)c1c(N)sc2c1CCN(Cc1ccccc1)C2
Second: Nc1nc(N)c(-c2ccccc2)s1
The “activity change, negative = cytotoxic” value of the first is lower: -24.5% for the first, 3.41% for the second.

First: NC1CCN(c2nc3c(cc2F)c(=O)c(C(=O)O)cn3-c2ccc(F)cc2F)C1 (stereo not given)
Second: O=C(c1ccc(F)cc1)C1CCN(CCn2c(=S)[nH]c3ccccc3c2=O)CC1
The “activity change, negative = cytotoxic” value of the first is higher: 74.4% for the first, 41.5% for the second.

First: C=CCN1CCc2nc(N)sc2CC1
Second: O=C(NC1CCN(CCc2c[nH]c3ccccc23)CC1)c1ccccc1
The “activity change, negative = cytotoxic” value of the first is higher: 10.5% for the first, -23.8% for the second.

First: O=C(O)C(Cc1cc(I)c(O)c(I)c1)c1ccccc1 (stereo not given)
Second: CN1CCC(OC(c2ccccc2)c2ccccc2)CC1
The “activity change, negative = cytotoxic” value of the first is higher: 9.07% for the first, -13.6% for the second.

First: NS(=O)(=O)c1ccc(Cl)c(S(N)(=O)=O)c1
Second: COP(=O)(OC)OC(c1ccc(Cl)cc1)P(=O)(OC)OC (stereo not given)
The “activity change, negative = cytotoxic” value of the first is higher: -22.2% for the first, -22.9% for the second.

Compared with N#CCC(=O)NN, CCN(CC)CCOC(=O)C1(c2ccccc2)CCCC1 is lower in “activity change, negative = cytotoxic” value: -0.0722% for the first, -3.29% for the second.
